From PMC13494018
A number with no mark means an inactive call. How the calls were made is not given here.

biological target: VTCN1, Q7Z7D3
Sequence (Q7Z7D3 whole entry): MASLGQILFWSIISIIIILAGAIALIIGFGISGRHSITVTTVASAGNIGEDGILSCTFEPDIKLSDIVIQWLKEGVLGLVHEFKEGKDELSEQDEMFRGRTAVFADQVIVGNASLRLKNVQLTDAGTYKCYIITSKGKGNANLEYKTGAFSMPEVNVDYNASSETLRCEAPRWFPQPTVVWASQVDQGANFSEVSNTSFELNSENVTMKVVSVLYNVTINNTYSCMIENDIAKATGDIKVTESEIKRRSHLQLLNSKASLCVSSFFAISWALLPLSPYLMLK

Binder | binding in a display sort
design_598_15ab41e9-cad4-4381-8935-81f74b313fe8_2011_dldesign_0_cycle1_af2pred (protein) KLEEYKKKIKEKAKEMGKSLDPEERKKLLEEIKKLAKEASKELGEKEEIEKFAAEEAHEGLEQASENRFKS | not found
design_599_7ce25d4d-e004-4b84-a16f-baf856d943ab_845_dldesign_0_cycle1_af2pred (protein) NELEKAAKAAEAVAKALRAAAEAGPTPESLAAVEALAKEAAKVDEAAADIARAAVAAARADPARAAEALRRGARIAKRLAEDYKKAI | not found
design_598_15ab41e9-cad4-4381-8935-81f74b313fe8_1677_dldesign_0_cycle1_af2pred (protein) DVAALIAKAAALVDDPSKAAEALKYLVAAREKALSEGDAAALKQIAAVAAEGAKKAPPEYAKGFKLLANTAKSIAEDLEK | not found
design_598_15ab41e9-cad4-4381-8935-81f74b313fe8_2180_dldesign_0_cycle1_af2pred (protein) AEAAEKAAAKAVINEAYDLLGSSTAEEALKYAEEKAKEAKAAGKKIVADAAEKTAKVLKRIAEDEKEAKK | not found
design_598_15ab41e9-cad4-4381-8935-81f74b313fe8_2408_dldesign_0_cycle1_af2pred (protein) ELELLKERAELYERAAKAAEAGKLGAGIRLAAIAEDLIDLELGKKKEKELKASSREEALKILKKEAEKYKAKAKELA | not found
design_598_15ab41e9-cad4-4381-8935-81f74b313fe8_2059_dldesign_0_cycle1_af2pred (protein) GEKEELKEKAKKLKELAKKAVEKAKKAAEENPEAKPLAEKAKELAEEAIKLAEEGTKESLEKAAKILQELREVTAEAEFIARKG | not found
design_599_7ce25d4d-e004-4b84-a16f-baf856d943ab_929_dldesign_0_cycle1_af2pred (protein) GLDAVTDALAEAFYASREIEKIDPELGKELLEYAKELAKKAIAGTPEAAKKLAEEIKKKTEEKLKEAEEKAKKE | not found
design_599_7ce25d4d-e004-4b84-a16f-baf856d943ab_928_dldesign_0_cycle1_af2pred (protein) AAAKEEAEKRAKKALEEGEKAAKEIEKSNAEEARKIAKEFREKAKELVADPEASPEEKKALAEGAQKAYEAAAEKEAKE | not found
design_599_7ce25d4d-e004-4b84-a16f-baf856d943ab_718_dldesign_0_cycle1_af2pred (protein) SELTEKVNKEADELRKRAREIGETARRLAEEAAKHDPAAAEEIRRLASLSIQKLFEGDEEEAERYWEEAVALAKAAVA | not found
design_599_7ce25d4d-e004-4b84-a16f-baf856d943ab_519_dldesign_0_cycle1_af2pred (protein) MEAALEALKKAAAEAANLVYDAADIGAEEAEKAAKEAIKKIKDTATPELAPLAKEYAEKLGKTAERLIENNKYGEELKK | not found
design_598_15ab41e9-cad4-4381-8935-81f74b313fe8_1538_dldesign_0_cycle1_af2pred (protein) KEEAKKKVEEARKLVEEAKKLIEKGEYEKGLKLAEEAAELAHKTSVKYGAGEAEKVYKEASKVISLAWAKLAEAKK | not found
design_598_15ab41e9-cad4-4381-8935-81f74b313fe8_2343_dldesign_0_cycle1_af2pred (protein) ASEELWKKAQEIATKAVAAAQARYAAEGKYEELDKDIDKIYELAVEAAKEGEEGLKKLEEMRKEAEEAAKKALEAA | not found
design_598_15ab41e9-cad4-4381-8935-81f74b313fe8_1784_dldesign_0_cycle1_af2pred (protein) ADEEGKKLVKEKLEEAKKALEKAKAGDKKEALDAASTATRNAHKIEAFAKAVPVSEEVVKLAKEAVKELEKYEEKAAKLLAK | not found
design_599_7ce25d4d-e004-4b84-a16f-baf856d943ab_219_dldesign_0_cycle1_af2pred (protein) MDPAELAAAKQAEAEAIIAETKAKAEKYIEEAKKSKKYVEALQYVGRAEVLLDSTVSYLTKNVGPEAGEKAQEIADKTVKEGFEIVKK | not found
design_599_7ce25d4d-e004-4b84-a16f-baf856d943ab_135_dldesign_0_cycle1_af2pred (protein) MEEEEGEKKVEEAKKKLSAALYEYADMSVNEETLKEGRKKVEEAVKEALELGKKSTPETAEKLKKAAEKALKVAERIEEAS | not found
design_598_15ab41e9-cad4-4381-8935-81f74b313fe8_1691_dldesign_0_cycle1_af2pred (protein) DKEAEAKKIEAAAKKNAEAALADAEKAKEYAKAGDKSKAKQYSESAKIYLELAGTAAKKGAGYPTAPEIKKLYEDTKAKVEEILKEA | not found
design_599_7ce25d4d-e004-4b84-a16f-baf856d943ab_173_dldesign_0_cycle1_af2pred (protein) SEAEKVIEEARKKAEEAREFIKKIREEGGNPEAAELALQALSHFKAAEALAKSGENLESAKKHLEEGKKLLEEAKELYE | not found
design_599_7ce25d4d-e004-4b84-a16f-baf856d943ab_506_dldesign_0_cycle1_af2pred (protein) MEEEKKAIEEAKERAKEIAEKAVKEAKKAKTPKEISEAIREMVRKLRELVKEVREKYSEETAEKVKEIAAKERLKAVDEIAAAK | not found
design_598_15ab41e9-cad4-4381-8935-81f74b313fe8_1648_dldesign_0_cycle1_af2pred (protein) KKEEAKKELLEKVKKLEEEGEKLLEEKTPKEARAKALEKGKEIMKEAEKAIKDPETKEAGKEAKKKAAEAMAKLYEKAAEKEAKE | not found

Binder | binding in a display sort
design_599_7ce25d4d-e004-4b84-a16f-baf856d943ab_284_dldesign_0_cycle1_af2pred (protein) AEVEAFKAAAEKYYKKAKEYFEKAKKTGSKSLYLKGASYAELALHNLENAAKAAAAKDPAEGAKLQKELKETKEELDKLYEEARKAAV | binds (active)
design_599_7ce25d4d-e004-4b84-a16f-baf856d943ab_80_dldesign_0_cycle1_af2pred (protein) SKAAEKAEAQKAKEEATKAAEEAAKEAKKAGLEDLAKYLENAKKTADAKAQASSDPAEAKKYYEKYKATATRLLEDLKKAE | not found
design_599_7ce25d4d-e004-4b84-a16f-baf856d943ab_378_dldesign_0_cycle1_af2pred (protein) AAAAILAATDAEVAAILAKGAEEIAKAAKEEGPEAAKKVATEVLEKANDVIAEGGVKAGLSAKEISARINAAQKEVRAIAEKAIEAAA | not found
design_598_15ab41e9-cad4-4381-8935-81f74b313fe8_1756_dldesign_0_cycle1_af2pred (protein) GFKEEAEKKMEKVLEEAKKASVKEAATIVREAYAELKGIGHLLEKKGKKEEGKFAEEVAKKVLEEGKKIVEEKAAA | not found
design_598_15ab41e9-cad4-4381-8935-81f74b313fe8_1541_dldesign_0_cycle1_af2pred (protein) AEQEKKDEEYKEKAKKGEELAKKAKERAEKNKDDKGVLGSQAELAEHIAKALKKAAEEASEEVKPELKAAAEKAKKVAKYAEELA | not found
design_598_15ab41e9-cad4-4381-8935-81f74b313fe8_1668_dldesign_0_cycle1_af2pred (protein) KEKVKKELEESKKELEKTLEKIKELVSSLPEEEREALAKGLVDPKTALEAAKKIAEAVGKEGANAAQEAISERRAIEQYEKILE | not found
design_599_7ce25d4d-e004-4b84-a16f-baf856d943ab_451_dldesign_0_cycle1_af2pred (protein) EKITAVNEAEAYLEALKHAAEVLTKIDPSLKPEAEKAIKEGEKLVKEAKEGNAETAKKAAEEIRKLLKEVIELGKKAKA | not found
design_599_7ce25d4d-e004-4b84-a16f-baf856d943ab_360_dldesign_0_cycle1_af2pred (protein) TAAITEARDAAVEARGDVELAKAKNAKAEEYEKAAKKAEEAKKKLKEVLETVELSEEERETAERMIEAMERAAEEARKLAKEKK | not found
design_598_15ab41e9-cad4-4381-8935-81f74b313fe8_1969_dldesign_0_cycle1_af2pred (protein) AAAAAKKAQAKKLVGLGLFYYLDYLAGGPESSKEKGDAYYAAAAALDPATAAEAKAKADKIAARFKKDVEEAKK | not found
design_599_7ce25d4d-e004-4b84-a16f-baf856d943ab_290_dldesign_0_cycle1_af2pred (protein) SEARRERLRAEAEEAIEKLKEAAKQAFEAGNGEAALVAVRAAARARRLLADPATVEEGLRVAKEGLEKAEKLLKE | not found
design_598_15ab41e9-cad4-4381-8935-81f74b313fe8_1727_dldesign_0_cycle1_af2pred (protein) SAAQLAASAKGRLLAVADYARAKGISEEAAELAEKAAEADVATAAELAEKAAKLLEEAGDEKLAERARKAAEKLKKAAKE | not found
design_598_15ab41e9-cad4-4381-8935-81f74b313fe8_2441_dldesign_0_cycle1_af2pred (protein) AKEKAEELAKKAREGIERAERRVEEGKKKSKKDAAIYSYSAAELLDSVAAGIVKELLKEDPELGKKVAEEVEKAREEALKEAEKYES | not found
design_599_7ce25d4d-e004-4b84-a16f-baf856d943ab_358_dldesign_0_cycle1_af2pred (protein) HMKYIELLDRINKVSKELQEAYKEASKDPENKPKVEELAKEASELRDKGYDEPEKAEEYLKKMEELAKEMKKLAKE | not found
design_599_7ce25d4d-e004-4b84-a16f-baf856d943ab_160_dldesign_0_cycle1_af2pred (protein) AVKEQTEKTVAATRAAAEAVPEYGEELEKGARVIERLVKDGFLEGAIDVANAIAKFSREVAAEVSEEQAAILKEAADLAEELAKLAK | not found
design_599_7ce25d4d-e004-4b84-a16f-baf856d943ab_441_dldesign_0_cycle1_af2pred (protein) GKKEEAEKKMKKAYEKMKKLAEEAGKAKDPKEAYEYLLKIEEVGAEAINYAAKIGDKETAREAAKKYRELFREAVKKAQAAGKA | not found
design_598_15ab41e9-cad4-4381-8935-81f74b313fe8_2298_dldesign_0_cycle1_af2pred (protein) SKKAEQTLFRAEALGEAVTEAAEQLDPALGARVRERAKELIERAKKDGTLEAAEKALEEMRRLAEEVRAAIEAA | not found
design_599_7ce25d4d-e004-4b84-a16f-baf856d943ab_347_dldesign_0_cycle1_af2pred (protein) AEAEKAKATADAKKEAKAFAEEAKKKAEEASKGTPEDVKKERDKVAAEFDKKIAEAAGNPEAAAAYAEARHEAKAEYDLAYVKAK | not found
design_599_7ce25d4d-e004-4b84-a16f-baf856d943ab_748_dldesign_0_cycle1_af2pred (protein) SKEEIKKQSELMKKATRYVKEAGKAAKVLGEEGKKKVEEMVKLRDQAADSDVETAKKLTEEIEKEAEEVIKKAEEKEK | not found
design_598_15ab41e9-cad4-4381-8935-81f74b313fe8_2338_dldesign_0_cycle1_af2pred (protein) AEEKAKELYAKGEKLYKEGLKADKETGKEYFTKAAEYFKAAAEEFKKAGNVVGAGYAESKAERAKEAAELL | not found
